# From article PMC4336329 (PLoS ONE, 2015)
# Out of some 310,000 compounds screened, about 14,000 (4.5%) showed an effect of 50% or more. The effect is printed as a negative number. For the sample, strong results were picked, then their nearest neighbours and some compounds at random.
# Molecular target: human ether-à-go-go-related gene (hERG) potassium channel (human, UniProt Q12809)
# Experiment: primary screen, population patch clamp on CHO cells stably expressing hERG; higher = less effect of the substance
# 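Note: peak tail current of the secondary pulse compared with the same well before compound.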
# human ether-à-go-go-related gene (hERG) potassium channel, sequence (Q12809 whole entry, looked up): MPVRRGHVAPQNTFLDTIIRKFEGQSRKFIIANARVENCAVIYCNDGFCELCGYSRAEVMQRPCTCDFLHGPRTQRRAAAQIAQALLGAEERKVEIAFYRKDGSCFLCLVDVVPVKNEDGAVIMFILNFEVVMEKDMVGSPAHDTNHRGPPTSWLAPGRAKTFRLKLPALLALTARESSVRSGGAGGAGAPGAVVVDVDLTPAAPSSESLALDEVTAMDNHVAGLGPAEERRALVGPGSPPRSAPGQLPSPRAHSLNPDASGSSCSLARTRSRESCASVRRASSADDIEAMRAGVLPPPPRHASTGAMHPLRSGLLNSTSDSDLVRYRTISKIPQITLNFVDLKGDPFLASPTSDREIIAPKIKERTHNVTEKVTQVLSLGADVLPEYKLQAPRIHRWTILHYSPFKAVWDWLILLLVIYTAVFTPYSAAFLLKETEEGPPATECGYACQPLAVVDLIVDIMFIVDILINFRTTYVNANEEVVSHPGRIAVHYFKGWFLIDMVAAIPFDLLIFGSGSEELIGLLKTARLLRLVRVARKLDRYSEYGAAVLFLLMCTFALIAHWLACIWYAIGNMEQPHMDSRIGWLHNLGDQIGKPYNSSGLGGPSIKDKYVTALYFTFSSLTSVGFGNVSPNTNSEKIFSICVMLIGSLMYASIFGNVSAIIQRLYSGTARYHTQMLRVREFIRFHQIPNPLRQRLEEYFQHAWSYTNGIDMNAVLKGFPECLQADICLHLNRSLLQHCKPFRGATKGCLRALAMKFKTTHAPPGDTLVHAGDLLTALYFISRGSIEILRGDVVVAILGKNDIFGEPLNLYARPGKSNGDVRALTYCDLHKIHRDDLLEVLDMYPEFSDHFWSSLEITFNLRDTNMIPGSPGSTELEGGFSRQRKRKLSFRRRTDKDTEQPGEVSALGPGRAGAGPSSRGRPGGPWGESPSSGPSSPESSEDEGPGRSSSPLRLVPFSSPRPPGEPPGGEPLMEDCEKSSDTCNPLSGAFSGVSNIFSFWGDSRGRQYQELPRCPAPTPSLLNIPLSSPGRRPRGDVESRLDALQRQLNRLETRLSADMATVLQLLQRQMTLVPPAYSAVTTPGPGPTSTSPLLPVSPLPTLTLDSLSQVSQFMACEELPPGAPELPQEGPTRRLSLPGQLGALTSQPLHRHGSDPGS
row,SMILES,"hERG current change (%, negative = inhibition) at 10uM"
1,Cc1ccc(Nc2c(-c3ccccn3)nc3cc(C)ccn23)cc1,-48.1%
2,CCc1ccccc1NC(=O)CN1CCN(C(=O)CN2C(=O)NC3(CCCC3)C2=O)CC1,7.54%
3,COc1ccccc1C(=O)NCCC(=O)N(C)CC(=O)Nc1ccc(Cl)cc1,-31.9%
4,CC(=O)n1cc([C@H]2C=C(C(=O)N3CCN(Cc4ccccc4)CC3)O[C@@H](OCc3ccc(CO)cc3)C2)c2ccccc21,-24%
5,Cc1ccc(CNC(=O)/C=C/C(=O)O)cc1,-15.4%
6,COC(=O)C1=C(c2ccc(F)cc2F)C[C@@H]2CC[C@H]1N2C(=O)NCCOc1ccccc1,-23.5%
7,N#Cc1c(-c2ccccc2)ccn(Cc2cccc(Cl)c2)c1=O,8.43%
8,CSc1ccc(CN(C)C(C)C(=O)Nc2ccc(F)c(F)c2F)cc1 (centres unmarked),15.3%
9,COCCNC(=O)c1cc(S(=O)(=O)N2CCCCC2)ccc1N1CCOCC1,1.23%
10,O=C(CCNC(=O)c1ccco1)Nc1ccccc1OC(F)F,10.4%
11,CCOc1cc(C(=S)N2CCOCC2)ccc1OC(=O)c1cccc(C)c1,-42%
12,CN1CCc2cc3c(cc2[C@H]1[C@@H]1OC(=O)c2c1ccc1c2OCO1)OCO3,7.02%
13,CCc1nnc(NC(=O)CN2C(=O)NC3(CC(C)CC(C)(C)C3)C2=O)s1 (centres unmarked),7.29%
14,CCOc1cc(N2CCOCC2)c(OCC)cc1NC(=O)COC(=O)c1cc(C)cc(C)c1,-3.29%
15,CC(=O)c1cccc(NC(=O)CCS(=O)(=O)c2cc3c(cc2C)NC(=O)CO3)c1,1.62%
16,CCc1cccc(NC(=O)C2CCN(S(=O)(=O)c3ccc4c(c3)CC(C)N4C(C)=O)CC2)c1 (centres unmarked),2.05%
17,COc1ccccc1N1CCN(C2=Nc3cccc4cccc2c34)CC1,-71.5%
18,Cc1cc(C)n2nc(C(=O)N3CCCC(Nc4ccc(F)c(F)c4)C3)cc2n1 (centres unmarked),5.05%
19,CSc1nc2ccc(NC(=O)C3CCCO3)cc2s1 (centres unmarked),-0.62%
20,CCc1ccc2[nH]c(=O)c(CN(Cc3ccco3)C(=S)NCC3CCCO3)cc2c1 (centres unmarked),-19%
21,N#C/C(=C\c1ccc(N2CCCC2)c([N+](=O)[O-])c1)c1nc2ccccc2[nH]1,-35.5%
22,COc1cc(C(=O)OCC(=O)N2CC(C)OC(C)C2)cc(OC)c1OC (centres unmarked),33%
23,Cc1sc2ncnc(N/N=C/c3ccccc3O)c2c1C,-1.58%

row,SMILES,"hERG current change (%, negative = inhibition) at 10uM"
1,O=C(c1ccco1)N1CCN(C(=O)c2ccc(COc3ccc(F)cc3)o2)CC1,-62.6%
2,COc1ccc2ccccc2c1CNCc1ccccn1.Cl,-51.8%
3,Cc1cc(=O)n2nc(N3CCC(C(=O)NCc4cccc(Br)c4)CC3)sc2n1,-51.4%
4,COc1ccc(NC(=O)C/C(C)=N/NC(=O)COc2ccc(OC)cc2)cc1,-18.8%
5,Cc1cccc(NC(=O)CNC(=O)CN2CCN(C)CC2)c1C,7.6%
6,CC(=O)NCC(=O)OCc1ccc([N+](=O)[O-])cc1,3.26%
7,COc1ccc2nc(C)c3cc(C)oc3c2c1,-15.5%
8,COC(=O)CCCC1=CC2=C(c3ccccc3)C(=O)C(C)(OC(=O)C3CCCC3)C(=O)C2=CN1CC1CC1 (centres unmarked),-39.9%
9,Cc1ccccc1-n1c(SCc2cc(=O)n3ccccc3n2)nc2[nH]ncc2c1=O,-35.2%
10,COc1ccc(-c2csc(N(CCCN(C)C)C(=O)c3ccc(C)cc3)n2)cc1.Cl,-68.2%
11,COc1ccc(S(=O)(=O)N2CCCC(C(=O)NCc3ccco3)C2)cc1OC (centres unmarked),10.1%
12,COc1ccc(N(CC(=O)Nc2cc(OC)c(OC)cc2C(=O)O)S(=O)(=O)c2c(C)noc2C)cc1,15.9%
13,COc1ccc(C(=O)OCC(=O)Nc2sccc2C(N)=O)cc1OC,-0.284%
14,Cc1ccc(NC(=O)NCC2CCN(Cc3cc(C)ccc3Cl)CC2)c(C)c1,-58.3%
15,O=C(NNC(=O)c1cnccc1C(F)(F)F)c1ccc(Cl)cc1,11.1%
16,COc1cc(NC(C)=O)c2ncccc2c1[N+](=O)[O-],-5.4%
17,CC(NC(=O)c1cnc2n(c1=O)CCS2)c1ccccc1 (centres unmarked),3.42%
18,COc1ccc(-c2nc3c(Br)c(N)c(Br)cc3o2)cc1,7.14%
19,O=C(Nc1cccc(F)c1)Nc1ccc(Cl)cn1,7.51%
20,N[C@@H](Cc1ccc(O)c(I)c1)C(=O)O,17.6%
21,COC(=O)c1ccc(-c2nc(CN3CCN(Cc4cccc(C)c4)CC3)c(C)o2)cc1,-25.3%
22,Cc1cccc(-c2nc(S(=O)(=O)c3ccc(F)cc3)c(NCCCN3CCOCC3)o2)c1,-69.4%
23,CC(=O)c1cccc(OCc2cc(C(=O)NC(C)Cc3cccnc3)no2)c1 (centres unmarked),-6.23%

row,SMILES,"hERG current change (%, negative = inhibition) at 10uM"
1,O=C(Nc1ccc(F)cc1)N1CCN(C(=O)C2CCCO2)CC1 (centres unmarked),2.96%
2,CCOC(=O)N1CCC(N2Cc3cccc(C(=O)NCc4ccc5c(c4)OCO5)c3C2=O)CC1,-19.5%
3,CC(C)Cc1nc2oc3c(NCC(C)O)ncnc3c2c2c1CCCC2 (centres unmarked),-7.54%
4,COc1ccc(Cn2c(C)nc([N+](=O)[O-])c2SCC(=O)O)cc1[N+](=O)[O-],16.5%
5,Cc1c(CN(C)C(=O)c2ccc(Br)o2)cnn1C,-7.89%
6,COc1ccccc1NC(=O)C1CCCN(S(=O)(=O)c2ccc(-n3cnnn3)cc2)C1 (centres unmarked),-46.8%
7,COc1ccc(CCn2nnnc2C(C(C)C)N2CCN(c3ncccn3)CC2)cc1OC (centres unmarked),-5.93%
8,CC(=O)N1CCC(=O)N(C(C)C)c2ccccc21,3.9%
9,Cc1ccc(Cn2c(SCC(=O)N(C)C3CCS(=O)(=O)C3)nc3ccccc3c2=O)cc1 (centres unmarked),-60.8%
10,COc1ccc(CCNCc2ccccn2)cc1OC,0.278%
11,CCCCCCCCNC(=O)c1cccnc1SCC(=O)Nc1ccccc1OC,2.4%
12,CCN1C(=C(C#N)C#N)C=Cc2ccccc21,15.8%
13,O=C1C=C(c2ccc(-c3ccccc3)cc2)C[C@@H](c2ccc3c(c2)OCO3)C1,7.88%
14,N#CCC(=O)N1CCN(Cc2ccc3c(c2)OCO3)CC1,16.3%
15,CCCCn1c(Cc2ccccc2)nnc1SCC(=O)N1CCOCC1,0.754%
16,C/C(CC(=O)Nc1ccc(Cl)c(C(F)(F)F)c1)=N\NC(=O)c1cnccn1,-25.8%
17,Cc1ccc(C(C)(C)C)c(OCCCCN2CCCC2)c1,-19.9%
18,Cc1cc(C)n2ncnc2n1,2.2%
19,CCOC(=O)C1CCN(CCC(=O)Nc2ccccc2Cl)CC1.Cl,-19.3%
20,CCOC(=O)N1CCN(S(=O)(=O)c2ccc([N+](=O)[O-])cc2)CC1,-23.9%
21,COc1ccc(-n2ncc3c2CC(C)(C)CC3NC(=O)CN2CCOC2=O)cc1 (centres unmarked),-32.9%
22,CCN(CC)S(=O)(=O)c1ccc(OC)c(NC(=O)c2cccc([N+](=O)[O-])c2C)c1,-63.8%
23,COc1ccc(OC)c(NC(=O)c2ccc(Cl)cc2)c1,-5.32%

row,SMILES,"hERG current change (%, negative = inhibition) at 10uM"
1,Cc1c(CC(=O)N2CCN(C(=O)C3COc4ccccc4O3)CC2)c(=O)oc2cc(O)c(Cl)cc12 (centres unmarked),-52.4%
2,O=C(NCCC(=O)N(CCc1ccccc1)Cc1ccccc1)c1ccccc1Cl,-72.9%
3,CCc1ccc(OCC(=O)O/N=C(\N)c2ccncc2)c(Br)c1,10.2%
4,Cc1ccc(OCCOC(=O)c2nc3nccc(C)n3n2)cc1,-18.4%
5,CSc1ccc(S(=O)(=O)N2CCC(C(=O)Nc3ccccc3C(F)(F)F)CC2)cc1,7.69%
6,COc1ccc(NC(=O)CCNS(=O)(=O)c2cc(Br)cnc2N)c(OC)c1,8.51%
7,O=C(CCN1C(=O)C2C3C=CC(C3)C2C1=O)N1CCN(c2ccccc2F)CC1 (centres unmarked),-4.87%
8,CN(C(=O)Nc1ccccc1)C1CCCCC1,10.2%
9,CC1(C)CC(=O)C(C=NCCN2CCN(C3CC(=O)N(c4ccc(Cl)c(Cl)c4)C3=O)CC2)=C(O)C1 (centres unmarked),-50.2%
10,Nc1c(C(=O)Nc2ccc3c(c2)OCCO3)nnn1Cc1cccc(F)c1,-4.88%
11,CCCS(=O)(=O)N1CCCC(C(=O)NCCN2CCOCC2)C1 (centres unmarked),13.7%
12,C/C(Cl)=C/Cn1c(SCC(C)C)nc2c1c(=O)[nH]c(=O)n2C,15.2%
13,CN(CC(=O)Nc1ccccc1Cl)C(=O)C1CCN(C(=O)c2ccc(F)cc2)CC1,-20.9%
14,Cc1sc2nc(CN3CCCC3)nc(N3CCN(S(=O)(=O)c4cccs4)CC3)c2c1C,-70.7%
15,Cc1cccc(NC(=O)c2cc3c(=O)n4ccccc4nc3n(CC(C)C)c2=N)c1,-78%
16,CCCCN1CCC(COC(=O)c2cc(Cl)c(N)c3c2OCCO3)CC1.Cl,-59.4%
17,CCn1cc(CN2CCCC(C(=O)Nc3cccc(-c4cc5ccccc5[nH]4)c3)C2)cn1 (centres unmarked),-6.49%
18,Cc1ccc(-n2ncc3c2CC(C)(C)CC3NC(=O)CCCN2CCCC2=O)cc1 (centres unmarked),-1.21%
19,Cn1c(=O)n(C)c2cc(NC(=O)COc3ccc(F)cc3F)ccc21,-13.6%
20,CCc1cc2c3c(c1)C(C)CC(C)(C)N3C(=O)C2=O (centres unmarked),-15.6%
